# Source: PubChem BioAssay AID1851 (National Center for Advancing Translational Sciences (NCATS), 2009)
# Several values for one entry are separate records, joined by “and”; a condition that tells them apart may be missing. Identical values can stand only once. Screen size: about 16,000 compounds; about 5,800 (36%) were called active. About 23% were inconclusive and are not listed. Some of the results follow. Values without a mark were called inactive. The call rests on the fitted dose curve; in most records, active means well fitted curve in the direction sought with a large enough effect; inconclusive means small, poorly fitted or top-dose-only effect, or effect the other way; inactive means no such curve, though single readings can be large or run the other way.
# Biological target: Cytochrome P450 2C19 (Homo sapiens) (UniProt P33261)
# Experiment: Cytochrome panel assay with activity outcomes
# Conditions: recombinant CYP, pro-luciferin dealkylation, luminescence, p450-cyp2c19; series mostly up to 57.1 µM; activity, negative = inhibition: at the top concentration
# On the % scale 0 is the no-effect control and ±100 the full control effect.
# Sequence of Cytochrome P450 2C19 (Homo sapiens) (P33261 whole entry, looked up): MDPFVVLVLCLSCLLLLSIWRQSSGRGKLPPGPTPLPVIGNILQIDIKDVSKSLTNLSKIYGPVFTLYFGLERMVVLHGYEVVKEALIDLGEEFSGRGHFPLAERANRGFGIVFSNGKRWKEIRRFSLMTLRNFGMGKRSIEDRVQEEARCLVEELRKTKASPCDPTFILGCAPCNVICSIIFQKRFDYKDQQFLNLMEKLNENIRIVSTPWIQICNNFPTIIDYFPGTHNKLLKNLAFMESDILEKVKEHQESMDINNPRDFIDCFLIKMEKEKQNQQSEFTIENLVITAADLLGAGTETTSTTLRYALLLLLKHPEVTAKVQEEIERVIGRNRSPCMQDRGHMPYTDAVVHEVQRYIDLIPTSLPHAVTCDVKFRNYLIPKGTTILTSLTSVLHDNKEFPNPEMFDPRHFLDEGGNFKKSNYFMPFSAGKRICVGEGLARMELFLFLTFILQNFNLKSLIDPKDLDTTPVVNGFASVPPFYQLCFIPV
Compound,"activity, negative = inhibition",AC50
O=C(c1cnc(-c2ccccc2)s1)c1ccc(Cl)cc1Cl,,2.24 µM (active)
Cc1nc(NS(=O)(=O)c2ccccc2C)c2c3c(sc2n1)CCC3,,8.91 µM (active)
N[C@@](CC(=O)O)(Cc1ccccc1)C(=O)O,22.4% [at 11.4 µM],
O=C(OC(C(=O)O)C(OC(=O)c1ccccc1)C(=O)NCc1ccccc1)c1ccccc1 (stereo not given),1.03%,
NC(N)=Nc1nc2ccc([N+](=O)[O-])cc2[nH]1,-5.76% [at 11.4 µM],
O=[N+]([O-])c1ccc(CSc2ncnc3c2ncn3[C@@H]2O[C@@H](CO)[C@@H](O)[C@H]2O)cc1,33.6%,
O=C(CN(CC1CCCO1)C(=O)CNS(=O)(=O)c1ccc(Cl)cc1)NCCc1ccccc1 (stereo not given),,31.6 µM (active)
CON(c1nc(N(C)C)nc(N(C)C)n1)S(=O)(=O)c1ccccc1Cl,,4.47 µM (active)
CCOc1ccc(NC(=O)CSc2nc(C)c3c(c2C#N)CCCC3)cc1,,2.82 µM (active)
CCOc1ccc(-n2c(SCC(=O)Nc3ccc(OC)cc3OC)nc3c(c2=O)SCC3)cc1,,5.01 µM (active)
COc1ccc(C(=O)NCC(c2ccc(F)cc2)N2CCOCC2)cc1S(=O)(=O)N1CCCC1 (stereo not given),,6.31 µM (active)
N#Cc1cc(-c2ccc(Cl)cc2)cnc1Sc1ccccc1,,4.47 µM (active)
Cc1nc2cnc(N3CCN(C)CC3)nc2n(Cc2ccc(F)cc2)c1=O,,inactive
CN(Cc1ccco1)c1ncnc2ccc(-c3ccc4c(c3)OCO4)cc12,,0.631 µM (active)
O=C(Nc1nc2ccccc2n1Cc1ccccc1)c1ccc(COc2ccccc2[N+](=O)[O-])o1,,1.26 µM (active)
O=c1c(-c2cccc(F)c2)nc2cncnc2n1-c1ccccc1,,15.8 µM (active)
O=C(O)CCC(=O)N1CCN(c2ccccn2)CC1,-10.9%,
O=c1ccc(-c2ccccc2)n[nH]1,13.5% [at 11.4 µM],
CCCCC1CCC(c2nc(-c3ccccn3)no2)CC1 (stereo not given),,22.4 µM (active)
O=C(Cc1cccs1)N1CCC(c2nc3c(nnn3Cc3ccccc3Cl)c(=O)[nH]2)CC1,,2 µM (active)
C[C@@H](C(=O)Nc1ccc2ccccc2c1)[C@H]1C[C@]1(C)[C@H](NS(=O)(=O)c1ccc(-c2ccccc2)cc1)c1ccccc1,-37.2%,
C=CCSc1nc2c(sc3nc(C)cc(C)c32)c(=O)[nH]1,,6.31 µM (active)

Compound,"activity, negative = inhibition",AC50
Cc1cccc(NC(=S)c2nc3ccccc3s2)c1,,5.62 µM (active)
NC(=O)NC(=O)CSc1nnc(-c2ccco2)n1Cc1ccccc1,-15.5%,
Cc1ccc2[nH]c(=O)c(NC(N)=S)nc2c1,,20 µM (active)
N=C(N)SCCc1ccc(OCc2ccc([N+](=O)[O-])cc2)cc1,-11.6%,
Cc1[nH]n(C(C)(C)C)c(=O)c1Sc1ccc(Cl)cc1,,3.98 µM (active)
O=S(=O)(NCc1cc(-c2ccccc2Cl)no1)c1ccccc1,,0.158 µM (active)
COc1ccc(-n2c(=O)c(-c3cc(F)cc(F)c3)nc3cnc(N4CCNCC4)nc32)cc1,-25.9%,
CC(C)(C)n1nc(-c2ccc(Cl)cc2)c2c(N)ncnc21,,2 µM (active)
CC1CC(C)CN(C(=O)CNS(=O)(=O)c2ccc(Br)s2)C1 (stereo not given),,4.47 µM (active)
Cc1cnc(CNc2ncnc3ccc(-c4cccc(NS(C)(=O)=O)c4)cc23)cn1,-33.4%,
COc1ccc(NC(=O)N2CCC3(CC2)CCN(S(=O)(=O)c2ccccc2)CC3)cc1,-14.2%,
CCc1cc2c(Sc3nc4ccccc4s3)ncnc2s1,,2.51 µM (active)
C/C(=N/O)[C@@H]1C[C@H](CC(=O)O)C1(C)C,23% [at 11.4 µM],
CCn1c(CNC(=O)COc2ccc(C(C)C)cc2)nnc1SCC(=O)Nc1cc(F)ccc1C,,28.2 µM (active)
Cc1noc(NS(=O)(=O)c2ccc(NC(=O)c3ccc(Br)o3)cc2)c1C,-25.5%,
COc1ccc2[nH]cc(CCNc3ccnc(-c4ccc5c(c4)OCO5)n3)c2c1,,0.631 µM (active)
O=C(NC(NC(=S)Nc1cc(Cl)ccc1Cl)C(Cl)(Cl)Cl)c1ccco1 (stereo not given),,1.58 µM (active)
CCOC(=O)C1=C(CSc2nc3ccccc3s2)NC(=O)NC1c1cc(C)ccc1C (stereo not given),,7.94 µM (active)
O=c1c(-c2cc(F)cc(F)c2)nc2cnc(Oc3ccccc3)nc2n1C1CC1,-24%,
Cn1cccc1C(=O)N1CCC2(CC1)CN(c1ccccn1)C2,-9.16%,
CCSC(=N)N,29.4%,
CNC(=O)c1sc(-c2cccnc2)nc1C,,inactive

Compound,"activity, negative = inhibition",AC50
O=C1N=C(N2CCC(Cc3ccccc3)CC2)S/C1=C/c1cn[nH]c1-c1ccccc1,,3.55 µM (active)
Oc1ccc(Cl)cc1Cc1cc(Cl)cc(Cc2cc(Cl)ccc2O)c1O,,1.26 µM (active)
COc1cc(/C=C(\C#N)C(=O)NCC2CCCO2)c([N+](=O)[O-])cc1OC (stereo not given),,11.2 µM (active)
Cc1cc(C(F)(F)F)n2nc(-c3cnn(C)c3C(F)(F)F)cc2n1,,2.82 µM (active)
CCN(CC)C(=O)CSc1nnc(-c2ccco2)n1N,-20.6%,
O=C(Nc1nnc(C2CC2)s1)C1Cc2ccccc2CN1S(=O)(=O)c1ccccc1F (stereo not given),,0.0282 µM (active)
CCOC(=O)c1cnc2ccc(C)cc2c1Sc1ccccc1C(=O)OC,,1.26 µM (active)
Cc1c(O)c(=O)n(-c2ccccc2)n1C,-3.86% [at 25.6 µM],
C[C@H]1CCCC=CC2C[C@H](OC(=O)CN(C)C)C[C@@H]2[C@@H](O)/C=C\C(=O)O1 (stereo not given in full),8.1% [at 11.4 µM],
CN(C)CCCNC(=O)c1cc2c3ccccc3n(C)c2s1,-26.7%,
COC(=O)N1CCC[C@@]2(CCN(c3ccncc3)C2)C1,15.9%,
CC(=O)N1CCC2(CCCN(c3ncccn3)C2)CC1,-33.5%,
CC(C)Oc1cccc(C(=O)NC(=S)N2CCN(c3ccc(C(F)(F)F)cc3[N+](=O)[O-])CC2)c1,,8.91 µM (active)
CC1CCCC(n2c(=S)[nH]c3ccccc3c2=O)C1C (stereo not given),,0.1 µM (active)
C[C@@H](Cc1ccccc1)Nc1ncnc2c1ncn2[C@@H]1O[C@@H](CO)[C@H](O)[C@@H]1O,33.5%,
COc1ccccc1CCn1c(=O)c(-c2ccc(Cl)cc2)nc2cncnc21,,0.398 µM (active)
COc1ccc(/C=C(/C#N)C(=O)Nc2cc(C)ccc2C)cc1C(=O)O,-1.9%,
Cc1ccc(C(=O)c2ccc(CC(=O)O)n2C)cc1,-10.5% [at 25.6 µM],
COc1cccc(Nc2ncc3nc(-c4cccs4)c(=O)n(CCC#N)c3n2)c1,8.8%,
CCCc1nnc(SCC(=O)N2C(C)CCCC2C)n1CCCOC (stereo not given),,28.2 µM (active)
